Measured values as given in PubChem BioAssay (NCI).
The panel holds about 83,000 compounds, 20% with a hit somewhere; the sample as a whole holds those more often.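 The test compound was applied at a single concentration to cells in 96-well plates for 48 hours, and percent growth was recorded.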 Unmarked numbers belong to inactive results. Active and inactive are the calls of the source. Rule for the calls: active = growth percent below 10; inactive = the rest.

The compounds below were run on HL-60(TB) leukemia (assay: NCI-60 one-dose screen, 48 h (100 = growth as untreated, 0 = no growth, -100 = all killed)). Conditions: 10 µM unless noted.

SMILES | growth
NNc1c2ccccc2nc2ccccc12 | 9.09% (active)
CC1=C2[C@@H](CC1)[C@]1(C)O[C@@](C3CC3)(C[C@H]1OC(=O)CO)[C@H]2OC(=O)/C=C/c1ccccc1 | 92.6%
C=C1CC[C@@H]2[C@@](C)(CCC[C@]2(C)C(=O)O)[C@@H]1CC[C@H](CO)CCO | 93.7%
C[C@@H](Oc1cc(-c2cnn(C3CC4(CCCNC4)C3)c2)cnc1N)c1c(Cl)ccc(F)c1Cl (stereo partly drawn) | -41% (active)
Cc1cccc(C)c1NCc1nnc(-c2ccco2)o1 | 97.5%
CCCCC(=O)Nc1ncc(Cc2ccccc2Cl)s1 | -7.94% (active)
CC(=O)Nc1cccc(-n2c(=O)n(C3CC3)c(=O)c3c(Nc4ccc(I)cc4F)n(C)c(=O)c(C)c32)c1 | 27.1%
N#CC(I)CS(=O)(=O)c1ccccc1 (stereo not drawn) | 99%
O=C(NNC(=O)c1ccc(NC(=O)c2ccccn2)cc1)Nc1ccc2ccccc2c1 | 105%
Cc1ccccc1NC(=O)Cn1cc(CN2CCN(c3ccnc4cc(Cl)ccc34)CC2)nn1 | 22.2%
C=C(C)[C@@H]1CCC[C@]2(C(=O)O)CC[C@]3(C)[C@@H](CC[C@@H]4[C@@]5(C)C/C(=C/c6ccncc6)C(=O)C(C)(C)[C@@H]5CC[C@]43C)[C@@H]12 | -5.12% (active)
CS(=O)(=O)c1ccc(/C(=N/NC(N)=S)c2ccc(F)cc2)cc1 | 99.1%
NC(=N\N=C/Cc1ccccc1)/C(N)=N\N=C\Cc1ccccc1 | 70.8%
